# Reference: PubChem BioAssay (Tox21)
# Where “and” joins values, the source holds several entries; their conditions need not be identical. Equal entries are not always repeated. Inconclusive results are not listed. Where a call stands in place of a potency, no number is given. More than one record can exist for a structure, and the calls need not agree. Calls of active or inactive are those of the source. Calls follow the shape of the full dose curve.
# How the values were obtained:
# [1] = target: Acetylcholinesterase (Homo sapiens) (UniProt P22303); experiment: Acetylcholinesterase (AChE) small molecule antagonists: colormetric cell-based qHTS assay (AID 1347395); also: nearly all actives have a fitted effect of over 30% in size; also: potency is read from the fitted curve at half-maximal effect
# Procedure, shortened: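 AChE inhibition read colorimetrically via DTNB–thiocholine in SH-SY5Y cells. Compound 30 min, substrate 90 min, both 37 C.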
# [2] = target: Acetylcholinesterase (Homo sapiens) (UniProt P22303); experiment: Acetylcholinesterase (AChE) small molecule antagonists: fluorescence cell-based qHTS assay (AID 1347398); conditions: Potency: AChE activity; outcome: AChE activity; also: nearly all actives have a fitted effect of over 50% in size; also: potency is read from the fitted curve at half-maximal effect
# Procedure, shortened: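 SH-SY5Y, 2,000 cells/well, attached overnight; cmpd 30 min 37 C; acetylthiocholine/Thiolite Green cocktail 40 min RT; fluorescence Ex/Em 490/520 nm.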
# [3] = target: Acetylcholinesterase (Homo sapiens) (UniProt P22303); experiment: Acetylcholinesterase (AChE) small molecule antagonists: enzyme-based qHTS assay with human liver microsomes (AID 1347399); conditions: Potency: qHTS inhibition; outcome: qHTS inhibition; also: nearly all actives have a fitted effect of over 60% in size
# Procedure, shortened: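 Recombinant human AChE (50 mU/mL in the enzyme mix) and human liver microsomes (0.25 mg/mL final) were preincubated with compound and NADPH (0.25 mg/mL final) for 30 min at 37 C. Acetylthiocholine/DTNB was then added; thiocholine was read colorimetrically after 10 min at room temperature.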
# [4] = target: Acetylcholinesterase (Homo sapiens) (UniProt P22303); experiment: Acetylcholinesterase (AChE) small molecule antagonists: enzyme-based qHTS assay (AID 1347397); conditions: Potency: AChE enzyme activity inhibition; outcome: AChE enzyme activity inhibition; also: nearly all actives have a fitted effect of over 55% in size
# Procedure, shortened: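 Colorimetric DTNB read-out of thiocholine released from acetylthiocholine by recombinant human AChE (50 mU/mL as dispensed). Compounds were preincubated 30 min at RT before substrate/DTNB addition, with a 10 min RT reaction.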
# Acetylcholinesterase (Homo sapiens), sequence (P22303 whole entry, looked up): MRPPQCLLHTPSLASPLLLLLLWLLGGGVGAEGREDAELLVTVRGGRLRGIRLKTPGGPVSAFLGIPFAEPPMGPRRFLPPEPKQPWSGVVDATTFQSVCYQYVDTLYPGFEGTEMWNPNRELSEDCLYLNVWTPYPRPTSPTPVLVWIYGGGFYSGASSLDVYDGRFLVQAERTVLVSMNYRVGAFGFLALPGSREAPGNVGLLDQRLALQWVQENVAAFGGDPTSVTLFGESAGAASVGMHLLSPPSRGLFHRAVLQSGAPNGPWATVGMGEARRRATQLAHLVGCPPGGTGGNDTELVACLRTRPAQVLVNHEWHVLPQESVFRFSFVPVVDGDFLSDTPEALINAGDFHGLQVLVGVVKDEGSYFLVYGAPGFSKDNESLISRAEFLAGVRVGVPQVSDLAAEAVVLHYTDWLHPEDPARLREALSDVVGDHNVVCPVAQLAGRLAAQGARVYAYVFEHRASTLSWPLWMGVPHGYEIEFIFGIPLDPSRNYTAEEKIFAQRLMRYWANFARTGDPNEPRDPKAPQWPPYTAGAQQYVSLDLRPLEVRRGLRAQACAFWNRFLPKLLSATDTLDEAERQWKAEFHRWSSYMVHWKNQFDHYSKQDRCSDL
smiles,measurement,setting,value
Nc1nc(N)nc(-c2ccccc2)n1,Potency,[1],inactive
same,Potency,[2],inactive
same,Potency,[3],inactive
CCCCCC(CO)CCC (stereo not drawn),Potency,[4],inactive
same,Potency,[2],inactive
same,Potency,[3],inactive
O=C(O)c1ccccc1Nc1cc(Cl)ccc1C(=O)O,"activity change, negative = inhibition",[4],2.19% [at 23.6 µM] (inactive)
same,"activity change, negative = inhibition",[2],2.35% [at 23.8 µM] (inactive)
same,"activity change, negative = inhibition",[3],0.168% [at 23.6 µM] (inactive)
CCCCCSCCCCC,Potency,[1],inactive
same,Potency,[2],inactive
same,Potency,[3],inactive
CCCCCCCCOC(=O)c1ccc(O)cc1,Potency,[1],inactive
same,Potency,[2],inactive
same,Potency,[3],inactive
NC(=NCCCCCCN=C(N)/N=C(\N)Nc1ccc(Cl)cc1)/N=C(\N)Nc1ccc(Cl)cc1,Potency,[1],56.1 µM (active) and 62.9 µM (active) and inactive
same,Potency,[2],11.1 µM (active) and 17.7 µM (active) and 16.2 µM (active)
same,Potency,[3],inactive
CC(C)(c1ccc(Oc2ccc(N)cc2)cc1)c1ccc(Oc2ccc(N)cc2)cc1,Potency,[1],inactive
same,Potency,[2],inactive
same,Potency,[3],inactive
O=Cc1ccc(Cl)cc1,Potency,[1],inactive
same,Potency,[2],inactive
same,Potency,[3],inactive
COC(=O)/C=C\C(=O)OC,Potency,[4],inactive
same,Potency,[2],inactive
same,Potency,[3],inactive
CC(C)Nc1cccnc1N1CCN(C(=O)c2cc3cc(NS(C)(=O)=O)ccc3[nH]2)CC1,Potency,[1],inactive
same,Potency,[2],inactive
same,Potency,[3],inactive
CCOCCn1c(C2CCN(CCc3ccc(C(C)(C)C(=O)O)cc3)CC2)nc2ccccc21,Potency,[4],inactive
same,Potency,[2],inactive
same,Potency,[3],inactive
CC(CN)CCCN (stereo not drawn),Potency,[1],inactive
same,Potency,[2],inactive
same,Potency,[3],inactive
CCO[Si](CCCCl)(OCC)OCC,Potency,[4],inactive
same,Potency,[2],inactive
same,Potency,[3],inactive
C1=Cc2ccccc2C1,Potency,[1],inactive
same,Potency,[2],inactive
same,Potency,[3],inactive
O=c1[nH]sc2cc(Cl)ccc12,Potency,[1],inactive
same,Potency,[2],inactive
same,Potency,[3],inactive
CCC(=O)OCc1ccccc1,Potency,[1],inactive
same,Potency,[2],inactive
same,Potency,[3],inactive
CCCc1cc(=O)[nH]c(=S)[nH]1,Potency,[4],inactive
same,Potency,[2],inactive
same,Potency,[3],inactive
Cc1nn(C)c(Oc2ccccc2)c1/C=N/OCc1ccc(C(=O)OC(C)(C)C)cc1,Potency,[1],inactive
same,Potency,[2],inactive
same,Potency,[3],inactive
Nc1ccccc1Nc1ccccc1,Potency,[1],inactive
same,Potency,[2],inactive
same,Potency,[3],inactive
O=C(O)CCCCC(=O)O,Potency,[4],inactive
same,Potency,[2],inactive
same,Potency,[3],inactive
CCCCCOC(=O)CCC,Potency,[4],inactive
same,Potency,[2],inactive
same,Potency,[3],inactive
CC(C)OC(=O)C(C(=O)OC(C)C)=C1SC=CS1,Potency,[1],inactive
same,Potency,[2],inactive
same,Potency,[3],inactive
Nc1cc(Cl)c(-c2cc(Cl)c(N)cc2Cl)cc1Cl,Potency,[1],inactive
same,Potency,[2],inactive
same,Potency,[3],inactive
CC(=O)/C=C/C1C(C)=CCC(C)C1(C)C (stereo not drawn),Potency,[1],inactive
same,Potency,[2],inactive
same,Potency,[3],inactive
O=C(Cl)c1ccc(Cl)cc1Cl,Potency,[1],inactive
same,Potency,[2],inactive
same,Potency,[3],inactive
CCCCCCCCCCCCCCCCI,"activity, negative = inhibition",[1],1.24% [at 23.6 µM] (inactive)
same,"activity change, negative = inhibition",[2],3.93% [at 23.8 µM] (inactive)
same,"activity change, negative = inhibition",[3],0.294% [at 23.6 µM] (inactive)
